# Active and inactive are the calls of the source. Unless noted, no rule for the calls is given here.
# How the values were obtained:
# [1] = compound effects on lung adenocarcinoma cell viability – A549, calcein-AM fluorescence, 48 h, basal, profiling panel (AID 1162); conditions: higher = more signal; also: test concentration not given here
# [2] = compound effects on differentiated 3T3-L1 adipocyte viability – cell-based, 3T3-L1 adipocytes, calcein-AM fluorescence, 48 h, basal, profiling panel (AID 1163); conditions: 3T3-L1 adipocytes viability, higher = more signal; also: test concentration not given here
# [3] = compound effects on hepatocellular carcinoma cell viability – HepG2, calcein-AM fluorescence, 48 h, basal, profiling panel (AID 1164); conditions: higher = more signal; also: test concentration not given here
# [4] = compound effects on multiple myeloma cell viability – MM1S, calcein-AM fluorescence, 48 h, basal, profiling panel (AID 1165); conditions: higher = more signal; also: test concentration not given here
# [5] = calcein-AM signal in unstimulated myeloma cells – cell-based, calcein-AM fluorescence, 48 h, PK04 Diversity Set, profiling panel (AID 1166); conditions: RPMI8226 myeloma viability, higher = more signal;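 also: cells grown under basal conditions without added stimulus; test concentration not given here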
# [6] = JC-1 mitochondrial signal, unstimulated HepG2 cells – cell-based, JC-1 fluorescence, 24 h, 100 nL compound, profiling panel (AID 1167); conditions: HepG2 mitochondrial potential, higher = more signal; also: test concentration not given here
# [7] = JC-1 mitochondrial signal, unstimulated adipocytes – cell-based, JC-1 fluorescence, 3T3-L1 adipocytes, 24 h, 100 nL compound, profiling panel (AID 1168); conditions: JC-1 mitochondrial fluorescence, higher = more signal, called active from +8 up or from −8 down; also: test concentration not given here
# [8] = JC-1 mitochondrial signal, unstimulated myeloma cells – cell-based, JC-1 fluorescence, RPMI8226, 24 h, 100 nL compound, profiling panel (AID 1169); conditions: JC-1 mitochondrial potential fluorescence, higher = more signal; also: test concentration not given here
# [9] = JC-1 mitochondrial signal, unstimulated MM1S myeloma – cell-based, JC-1 fluorescence, 24 h, 100 nL compound, profiling panel (AID 1170); conditions: MM1S mitochondrial potential, higher = more signal; also: test concentration not given here
# [10] = resazurin metabolic signal in A549 cells – cell-based, resazurin fluorescence, 24 h, PK04 Diversity Set, profiling panel (AID 1171); conditions: A549 viability, higher = more signal, called active from +8 up or from −8 down; also: test concentration not given here
# [11] = resazurin metabolic signal in HepG2 cells – cell-based, resazurin fluorescence, 24 h, PK04 Diversity Set, profiling panel (AID 1172); conditions: HepG2 viability, higher = more signal; also: test concentration not given here
# [12] = budding yeast growth changes without added modifier – OD600, strain BY4716, 24 h, basal condition, primary screen (AID 1173); conditions: S. cerevisiae BY4716 growth, OD600, 24 h; higher = more signal, called active from +8 up or from −8 down
# [13] = viability profiling in MM1S myeloma cells – cell-based, resazurin fluorescence, basal, 24 h, PK04 Diversity Set, profiling panel (AID 1174); conditions: higher = more signal, called active from +8 up or from −8 down; also: test concentration not given here
# [14] = molecular target: Dihydroorotate dehydrogenase (quinone), mitochondrial (Plasmodium falciparum (isolate 3D7)) (UniProt Q08210); assay: inhibition of P. falciparum DHODH – biochemical, C-terminal His tag, absorbance 600 nm, primary screen (AID 1175); conditions: PfDHODH enzyme, DCIP absorbance 600 nm; higher = more signal, called active from +8 up or from −8 down;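 also: recombinant parasite enzyme with a five histidine tag at its C terminus; test concentration not given here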
# Sequence of Dihydroorotate dehydrogenase (quinone), mitochondrial (Plasmodium falciparum (isolate 3D7)) (Q08210 whole entry, looked up): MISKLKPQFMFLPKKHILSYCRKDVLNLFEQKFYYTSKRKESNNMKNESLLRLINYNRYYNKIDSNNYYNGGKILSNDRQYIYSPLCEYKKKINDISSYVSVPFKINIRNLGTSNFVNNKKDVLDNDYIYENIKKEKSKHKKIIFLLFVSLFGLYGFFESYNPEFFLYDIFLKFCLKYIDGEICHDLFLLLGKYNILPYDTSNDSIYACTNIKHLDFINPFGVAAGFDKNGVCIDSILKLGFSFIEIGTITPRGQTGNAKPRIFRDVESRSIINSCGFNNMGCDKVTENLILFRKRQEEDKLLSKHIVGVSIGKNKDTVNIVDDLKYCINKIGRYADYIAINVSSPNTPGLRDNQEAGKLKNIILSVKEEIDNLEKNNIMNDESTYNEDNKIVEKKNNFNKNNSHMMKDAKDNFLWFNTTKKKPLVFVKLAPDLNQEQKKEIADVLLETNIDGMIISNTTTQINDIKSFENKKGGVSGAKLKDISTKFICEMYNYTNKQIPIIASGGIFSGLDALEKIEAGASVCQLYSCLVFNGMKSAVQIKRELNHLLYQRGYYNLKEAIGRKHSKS
# [15] = inhibition of PAO1 biofilm formation – strain PAO1, LB-PBS medium, absorbance 600 nm, primary screen (AID 1176); also: test concentration not given here; conditions: P. aeruginosa PAO1 growth/biofilm, A600, 12 h; higher = more signal
# [16] = growth modulation of vineyard yeast isolate – strain RM11-1a, OD600, basal, 24 h, primary screen (AID 1177);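 also: cultures grown under basal conditions with no added stressor; test concentration not given here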; conditions: S. cerevisiae RM11-1a growth, OD600, 24 h; higher = more signal, called active from +8 up or from −8 down
# [17] = growth of efflux-deficient E. coli DRC39 – strain DRC39, OD650, 24 h, E. coli filamentation inducers, primary screen (AID 1178);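 also: growth measured as culture turbidity by optical density at 650 nm; test concentration not given here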; conditions: E. coli DRC39 acrAB, higher = more signal, called active from +8 up or from −8 down
# [18] = growth of efflux-deficient E. coli DRC39 – strain DRC39, OD650, 48 h, E. coli filamentation inducers, primary screen (AID 1179);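 also: screen aims at cell division blockers that make cells filament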; conditions: E. coli DRC39 delta-acrAB growth, higher = more signal, called active from +8 up or from −8 down
# [19] = viability profiling in RPMI8226 myeloma cells – cell-based, resazurin fluorescence, basal, 24 h, PK04 Diversity Set, profiling panel (AID 1180); conditions: higher = more signal;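 also: RPMI8826 multiple myeloma cell line at 5000 cells per well; test concentration not given here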
# [20] = molecular target: E3 ubiquitin-protein ligase XIAP (Homo sapiens) (UniProt P98170); assay: small molecules binding XIAP protein – biophysical, small-molecule microarray, fluorescence 635 nm, primary screen (AID 1181); conditions: higher = more signal;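 also: score merges 667 nm emission and signal to noise over triplicate slides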
# Sequence of E3 ubiquitin-protein ligase XIAP (Homo sapiens) (P98170 whole entry, looked up): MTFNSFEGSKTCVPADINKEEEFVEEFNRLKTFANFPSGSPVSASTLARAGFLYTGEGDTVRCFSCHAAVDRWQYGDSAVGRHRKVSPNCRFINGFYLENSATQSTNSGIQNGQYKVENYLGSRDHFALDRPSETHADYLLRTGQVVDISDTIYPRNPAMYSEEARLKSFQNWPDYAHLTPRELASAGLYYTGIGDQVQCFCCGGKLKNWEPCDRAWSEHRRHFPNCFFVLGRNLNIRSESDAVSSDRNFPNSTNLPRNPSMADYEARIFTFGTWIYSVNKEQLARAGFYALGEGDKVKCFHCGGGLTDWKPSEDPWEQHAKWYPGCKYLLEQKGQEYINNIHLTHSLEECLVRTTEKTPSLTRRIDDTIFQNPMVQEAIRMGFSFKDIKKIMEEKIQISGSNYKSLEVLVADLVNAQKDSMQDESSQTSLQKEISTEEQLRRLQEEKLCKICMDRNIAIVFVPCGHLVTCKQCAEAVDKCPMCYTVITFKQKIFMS
SMILES,z-score [1],z-score [2],z-score [3],z-score [4],z-score [5],z-score [6],z-score [7],z-score [8],z-score [9],z-score [10],z-score [11],z-score [12],z-score [13],composite z-score [14],z-score [15],z-score [16],z-score [17],z-score [18],z-score [19],composite z-score [20]
Cc1ccc(S[C@]2(C(=O)NCC(C)C)CC(=O)N(C(C)C)[C@@H]2c2ccc(CO)cc2I)cc1,1.97,0.508,0.867,-2.41,-2.03,0.978,0.953 (inactive),-0.94,-1.19,0.677 (inactive),-0.16,-2.09 (inactive),-1.52 (inactive),-0.332 (inactive),-0.288 (inactive),-0.91 (inactive),0.485 (inactive),-0.117 (inactive),-1.8,-0.128
CCCC=C(CCC)[C@@H](NC(=O)c1ccc(C(=O)OC)cc1)c1ccc(C(=O)OC)cc1,-1.48,-0.454,-1.54,-1,-1.59,-0.261,-1.28 (inactive),-0.342,-1.15,0.69 (inactive),-0.179,1.24 (inactive),-0.64 (inactive),0.138 (inactive),1.1 (inactive),1.55 (inactive),-1.1 (inactive),-0.486 (inactive),-0.358,0.0627
CN1C(=O)C2C=CC(C(O)COCc3ccccc3)N(Nc3ccc([N+](=O)[O-])cc3[N+](=O)[O-])C2C1=O (stereo not given),1.02,-0.611,-0.832,-1.38,-0.988,-0.681,-0.985 (inactive),-0.141,-0.815,-0.583 (inactive),-0.473,-2.33 (inactive),-0.407 (inactive),-0.42 (inactive),0.558 (inactive),0.288 (inactive),-0.143 (inactive),-0.445 (inactive),-0.143,0.12
COCCCNC(=O)[C@@]1(Cc2ccccc2I)c2ccccc2C(=O)N(C2CCCCC2)[C@H]1c1ccc(CO)cc1,-0.126,0.2,-0.335,-0.339,-0.0802,1.29,-0.276 (inactive),-0.794,-1.01,1.59 (inactive),1.12,-0.6 (inactive),0.28 (inactive),0.154 (inactive),1.13 (inactive),-0.244 (inactive),0.319 (inactive),0.26 (inactive),0.448,-0.0343
C=CCNC(=O)[C@H]1[C@@H]2C(=O)O[C@@H](c3ccccc3)[C@@H](c3ccccc3)N2[C@@H](c2ccc(O)cc2)[C@]12C(=O)Nc1ccccc12,1.94,0.816,1.51,-0.0148,-0.836,-0.948,-0.586 (inactive),0.105,0.24,0.552 (inactive),0.715,-0.842 (inactive),0.557 (inactive),0.776 (inactive),1.15 (inactive),1.76 (inactive),0.691 (inactive),0.975 (inactive),-1.34,-0.144
